Compounds with a hit are over-represented: about 2.3% of the library has one in this group of screens.
AMA1-RON2 inh: inhibitors of Plasmodium falciparum AMA1-RON2 interaction. hit rate 0.2% among 360,000. AID 720542. Potency, µM (top dose mostly 58.2 µM), usual class: inhibitors. AlphaScreen AMA1-biotinylated RON2 peptide binding; note: nearly all actives have a fitted effect of over 45% in size
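AMA1 (3D7) with his tag at 25 nM final met compounds first, then biotinylated RON2 peptide at 25 nM; detection used donor plus acceptor beads, 10 µg/mL apiece, read by AlphaScreen after 30 min at room temperature.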
AmpC inh no detg: AmpC beta-lactamase inhibition without detergent. P00811. AmpC nitrocefin hydrolysis, absorbance 480 nm, 0.0001% Triton. Potency, µM (series often up to 57.1 µM), most hits filed as inhibitors. hit rate 0.52% among 330,000. AID 485341; note: nearly all actives have a fitted effect of over 20% in size
Target sequence (P00811 whole entry, looked up): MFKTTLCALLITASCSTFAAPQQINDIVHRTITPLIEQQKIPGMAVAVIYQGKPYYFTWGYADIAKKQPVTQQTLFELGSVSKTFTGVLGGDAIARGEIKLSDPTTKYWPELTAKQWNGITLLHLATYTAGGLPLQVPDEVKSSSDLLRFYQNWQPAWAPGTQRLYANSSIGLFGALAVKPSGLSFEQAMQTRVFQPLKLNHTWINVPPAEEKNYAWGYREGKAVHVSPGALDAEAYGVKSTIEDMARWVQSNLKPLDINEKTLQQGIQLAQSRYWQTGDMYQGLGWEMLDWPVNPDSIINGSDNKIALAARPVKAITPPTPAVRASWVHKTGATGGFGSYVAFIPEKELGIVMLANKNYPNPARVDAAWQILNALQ
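AmpC (5.3 nM in the dispensed reagent) in 20 mM phosphate pH 7.0 with 0.01% (detergent screen) or 0.0001% Triton X-100 was preincubated with compounds for 15 min at room temperature. Nitrocefin was then added from an 800 uM solution, and hydrolysis was followed at 480 nm.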
AmpC inh detg: blocks E. coli AmpC beta-lactamase in detergent assay; AmpC hydrolysis of nitrocefin, absorbance 480 nm, 0.01% Triton; Potency, µM (series often up to 114 µM), actives largely listed as inhibitors; AID 485294; hit rate 0.041% among 370,000; note: nearly all actives have a fitted effect of over 25% in size
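AmpC (5.3 nM in the dispensed reagent) in 20 mM phosphate pH 7.0 with 0.01% (detergent screen) or 0.0001% Triton X-100 was preincubated with compounds for 15 min at room temperature. Nitrocefin was then added from an 800 uM solution, and hydrolysis was followed at 480 nm.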
Lassa entry inh: inhibitors of Lassa virus binding or cell entry | Lassa virus pseudotype entry inhibition, cell reporter | Potency, µM (doses to about 37.9 µM), actives largely listed as inhibitors | hit rate 1.2% among 300,000 | AID 540256; calls by dose curve; tested in HEK293 cells; note: nearly all actives have a fitted effect of over 50% in size
Marburg entry inh: blocks Marburg virus binding to or entry into cells; Marburg virus pseudotyped entry inhibition, cell reporter; Potency, µM (titrated, usually from 37.8 µM), usual class: inhibitors; hit rate 1.8% among 300,000; AID 540276; calls by dose curve; tested in HEK293 cells
Hits are given with their value; - = inactive; ? = inconclusive; . = no result shown; [ ] = remark or other dose. Unless noted, calls come from the whole dose curve; as a rule, active = well fitted curve in the direction sought with a large enough effect; inconclusive = small, poorly fitted or top-dose-only effect, or another doubt; inactive = no such curve, though single readings can be large; an effect the other way counts as inactive or inconclusive.

SMILES	AMA1-RON2 inh	AmpC inh no detg	AmpC inh detg	Lassa entry inh	Marburg entry inh
O=C(Nc1cccc(C(F)(F)F)c1)NC1CCCCC1	-	-	-	4µM	-
Cc1cc(C(F)(F)F)nn1CC(=O)NC[C@H]1CCCO1	.	.	.	.	-
O=C1C(NS(=O)(=O)c2ccccc2)=C(N2CCN(c3ccc(F)cc3)CC2)C(=O)c2ccccc21	18µM	-	-	.	.
CCOC(=O)CSC1=NC(=O)/C(=C\c2ccc(OC(C)=O)cc2)S1	-	-	-	?	8.2µM
COc1ccccc1C1CCCN1Cc1nc(-c2ccc(C)s2)oc1C (configuration not stated)	-	-	-	3.5µM	?
COc1nc(C)ccc1-c1noc(-c2ccccn2)n1	-	-	-	8.2µM	?
CN(C)c1ncnc2c1ccn2C1OC(CO)C(O)C1O (configuration not stated)	-	.	.	3.55µM	2.24µM
Cc1nnc(N2CCC(C(=O)N3CCCCC3)CC2)c2nn(-c3ccccc3)c(C)c12	.	.	-	-	.
CCOc1ccccc1CNS(=O)(=O)c1ccc2[nH]c(=O)ccc2c1	.	.	-	?	.
Cn1nnnc1SCCCNCc1cc(Br)ccc1OCc1ccccc1F	.	.	-	-	?
COC1=C(OC)C(Cl)=C(CC2C(=O)OC(C)(C)OC2=O)CC1	.	.	.	.	-
Cc1ccc(Cl)cc1NS(=O)(=O)c1ccc2oc(=O)c3ncn(C)c3c2c1	.	.	-	-	.
O=C(CNc1cc(S(=O)(=O)N2CCCC2)ccc1OCC(F)(F)F)Nc1ccc(SC(F)F)cc1	-	-	-	18.4µM	8.2µM
COCCN1C(=O)Cc2c1nc(N)c1c(N)nc(N3CCN(c4ccc(F)cc4)CC3)c(C#N)c21	-	-	-	.	.
CSc1oc(-c2ccco2)nc1S(=O)(=O)c1ccc(C)cc1	-	-	-	-	?
CCCOc1c(Br)cc(/C=N/O)cc1OC	-	.	-	-	10µM
CC1CCN(S(=O)(=O)c2ccc3c(c2)C(=NO)c2cc(S(=O)(=O)N4CCC(C)CC4)ccc2-3)CC1	-	-	?	2.51µM	?
CC1CC(O)(Cc2ccccc2)C(C)CN1C (configuration not stated)	-	-	-	-	-
Cc1cc(NC(=O)CSc2nc3ccccc3c(=O)n2C(C)c2ccccc2)no1 (configuration not stated)	-	-	-	2.51µM	3.16µM
CS(=O)(=O)c1nc(-c2ccccc2)cc(-c2ccccc2)c1C#N	-	-	-	15µM	13µM
NC(=O)c1ccsc1NC(=O)c1ccc2c(c1)CCCC2	-	-	-	?	?
Cc1ccccc1CN1[C@H](C)[C@@H](c2ccccc2)Oc2c(Cl)cccc2S1(=O)=O	.	.	.	-	.
CC1Cc2nc(SCC(=O)N3CCN(c4ccccc4)CC3)n(CCc3ccccc3)c(=O)c2S1 (configuration not stated)	-	3.5µM	-	.	.
CCn1c(-c2nonc2N)nc2cnc(Oc3cccc(NC(=O)c4ccc(OCCN5CCOCC5)cc4)c3)cc21	.	.	.	20µM	.
CCS(=O)(=O)NCCc1sc2nc(-c3ccc(OC)cc3)nn2c1C	.	.	-	-	.
SMILES	AMA1-RON2 inh	AmpC inh no detg	AmpC inh detg	Lassa entry inh	Marburg entry inh
Cc1ccccc1NC(=O)c1sc2nc(-c3ccncc3)ccc2c1N	.	.	-	-	?
Cc1ccc(-c2nc(NC(=O)c3nn(C)cc3[N+](=O)[O-])sc2C)cc1C	-	-	-	3.98µM	?
O=C(CSc1nnnn1-c1ccc(Cl)cc1)NC(=O)Nc1ccc2c(c1)OCCO2	-	?	?	-	-
Cc1ccc(C(c2nnnn2CCc2ccccc2)N2CCSCC2)cc1 (configuration not stated)	-	-	-	?	2.24µM
Cc1nn(-c2ccccc2)c(N)c1Sc1ccccc1[N+](=O)[O-]	?	-	-	6.3µM	?
Cc1ccc(S(=O)(=O)N(Cc2ccccc2)c2ccccc2C(=O)N2CCCCC2)cc1	-	-	-	?	10µM
COc1ccc(C)cc1NC(=O)c1cc2c(=O)n(Cc3cccnc3)ccc2nc1C	.	.	-	-	.
COc1ccc(CNCc2ccc3c(c2)n(C)c(=O)n3C)cc1	.	.	-	-	-
CN(C)S(=O)(=O)c1ccc(-c2csc(N/N=C/c3ccc(O)cc3)n2)cc1	-	-	-	7.08µM	7.3µM

Source: PubChem
